Source: PubChem (National Center for Advancing Translational Sciences (NCATS))
Only some compounds are listed: those with a hit (about 6% of all), similar ones and a draw of the others.
D3 antag: D3 dopamine receptor (human) antagonism | P35462 | D3R cells, DiscoveRx beta-arrestin luminescence, antagonist mode; active compounds read low | max response, negative = inhibition, % | actives 2.5% (n = 360,000) | AID 652054; in the data active = max response below about -50%; inconclusive = no clear call, values can overlap the other calls; note: % is set by controls: 0 for no effect and ±100 for the full control effect
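Cells plated overnight at 1500 cells/well, then exposed to library compounds with dopamine controls for 90 minutes at 37 degrees C. DiscoveRx reagent added for 30–60 minutes at room temperature; luminescence read, quantitative HTS format.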
D1 antag: antagonists of human D1 dopamine receptor | actives 3.2% (n = 360,000) | activity change, negative = inhibition, % at 10 µM | HEK293 TREx D1 cells, calcium flux, dopamine EC80; active compounds read low; in the data active = activity change below about -30%; note: % is set by controls: 0 for no effect and ±100 for the full control effect
Target sequence (P21728 whole entry, looked up): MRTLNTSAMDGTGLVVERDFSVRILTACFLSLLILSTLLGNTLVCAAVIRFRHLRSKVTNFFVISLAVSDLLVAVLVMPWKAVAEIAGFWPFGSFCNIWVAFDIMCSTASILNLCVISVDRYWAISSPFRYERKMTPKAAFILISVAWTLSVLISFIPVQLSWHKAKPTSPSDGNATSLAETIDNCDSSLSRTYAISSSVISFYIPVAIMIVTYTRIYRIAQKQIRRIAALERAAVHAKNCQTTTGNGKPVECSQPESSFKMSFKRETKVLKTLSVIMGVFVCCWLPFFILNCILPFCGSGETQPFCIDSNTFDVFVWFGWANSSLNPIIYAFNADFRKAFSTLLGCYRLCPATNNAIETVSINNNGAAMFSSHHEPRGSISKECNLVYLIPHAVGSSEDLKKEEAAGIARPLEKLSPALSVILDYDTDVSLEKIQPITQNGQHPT
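Antagonism measured as reduced calcium response to an EC80 dopamine addition following 180 s compound pre-read; cells were inducible HEK293 Trex D1 plated overnight at 30 C, read kinetically at 1 cycle/sec.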
D1 PAM: human D1 dopamine receptor positive modulation; P21728; HEK293 TREx D1 cells, calcium flux, dopamine EC20 potentiation; potentiation, % at 10 µM; actives 0.036% (n = 360,000); AID 504651; in the data active = potentiation above about 30%; note: 0% is about no effect
D1 ag: human D1 receptor agonism; HEK293 T-REx D1 cells, calcium flux, agonist mode; activation, % at 2 µM; actives 1% (n = 360,000); AID 504660; in the data active = activation above about 30%; note: 0% is about no effect
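Inducible HEK293 T-REx D1 cells, force-coupled to calcium signalling, were plated at 4000 cells/well with tetracycline and held overnight at 30 C. After no-wash calcium dye loading, compound-evoked calcium rise over 180 s flagged agonists.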
DRD3 agonist: D3 dopamine receptor (human) agonism. P35462. D3R DiscoveRx beta-arrestin cells, luminescence, 90 min. max activation, %. actives 0.58% (n = 410,000); in the data active = max activation above about 30%; note: 0% is about no effect
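Agonist-mode cell screen: cells plated at 1500/well and incubated overnight at 37 °C, then exposed to library compounds for 90 min at 37 °C. Detection reagent was added for 30–60 min at room temperature, and luminescence was read.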
The depositor's hits bear a star; u = inconclusive; x = not tested or not shown; ! = repeats disagree.

SMILES	D3 antag	D1 antag	D1 PAM	D1 ag	DRD3 agonist
CCCCn1nc(NC(=O)c2cccc(Cl)c2)c2cc3ccc(C)cc3nc21	x	-1.5	0.1	-1.6	5.2
Cc1ccc(OCC(=O)N(Cc2ccc(N(C)C)cc2)CC2CCCO2)cc1C (centres undefined)	x	6.9	0.1	0.9	9.0
Cc1nc(-c2ccc(F)cc2)sc1CCNC(=O)c1ccccc1C(F)(F)F	x	-16.0	-4.2	5.0	-7.8
Cc1ccc(CN2CCN(CCCn3cnc4c(OCc5ccccc5)ncnc43)CC2)cc1	-53.4*	x	x	x	-63.9
C=CCOc1ccccc1CNCCc1ccc(S(N)(=O)=O)cc1	0.0	-9.9	1.8	9.2	-23.0
COc1ccc(-c2nc(NC(=O)c3c(C)noc3C)sc2C)cc1	9.6	-2.6	-5.0	0.3	9.9
CCc1nn(CC(=O)NCCCN(CC(C)C)CC(C)C)c(=O)c2cc3sc(C)cc3n12	x	9.2	-6.8	2.6	-5.5
C/C(=N/NC(=O)c1ccc(Cl)s1)c1cccnc1	-14.1	-48.3*	-11.4	7.3	-5.5
Cc1cc(C)cc(N2C(=O)CC(n3nc(C)cc3C)C2=O)c1 (centres undefined)	-1.7	-42.7*	-8.1	2.6	1.3
O=C(CC1N=C2c3ccccc3N=C(SCC(=O)Nc3ccccc3F)N2C1=O)NCc1ccc2c(c1)OCO2 (centres undefined)	x	3.2	-1.5	0.5	-2.5
CCc1nnc2c3ccccc3nc(N3CCN(c4cc(Cl)ccc4C)CC3)n12	x	19.0	6.0	5.4	-4.5
COc1ccc(/C=C/C(=O)Nc2sc3c(c2C(N)=O)CCC(C)C3)cc1OC (centres undefined)	x	-12.7	0.8	-0.5	37.2*
O=C(NCC(c1ccco1)N1CCc2ccccc2C1)c1ccc(F)cc1 (centres undefined)	-21.4	-11.8	9.1	6.5	-26.1
Cc1cc(C)c(NS(=O)(=O)c2cccc3cccnc23)c(C)c1	-3.0	2.6	-1.9	0.4	-7.8
CCOc1ccc(CNC(=O)c2ccc(NC(=O)N3CCSc4ncccc43)cc2)cc1OC	x	-6.8	-3.0	0.4	6.6
O=C(OCC(=O)c1ccccc1)C1=NN(c2ccccc2)C(=O)CC1	-7.0	x	x	x	-6.0
O=C(C[C@H]1CC[C@H]2[C@@H](COC[C@@H](O)CN2S(=O)(=O)c2ccccc2)O1)N[C@@H]1CCN(Cc2ccccc2)C1	-70.6*	x	x	x	-13.2
COc1ccc(Cc2n[nH]c(=S)o2)cc1	-19.8	23.1	-3.0	3.5	-5.7
O=C(Cc1csc(-c2ccccc2)n1)Nc1ccc(C(F)(F)F)cc1	-56.2*	-14.5	-2.5	3.2	-1.2
CCN(c1ccc(C)cc1C)S(=O)(=O)c1nnc(NC(=O)CC(C)C)s1	x	-24.0	-3.7	3.5	-11.0
CC(C)c1ccc(NC(=O)CSC2=Nc3ccccc3C3=NC(CC(=O)NCc4ccc(F)cc4)C(=O)N23)cc1 (centres undefined)	x	14.4	-2.0	1.4	-2.2
COc1ccc(NC(=O)N2CCCc3ccccc32)cc1OC	0.5	-54.9*	1.2	0.3	2.8
Cc1ccc(-n2c(=O)c3c(c4cc(C)ccc4n3C)n(CC(=O)N3CCCC3)c2=O)cc1	x	-5.2	0.7	-1.6	-14.1
COc1ccc(N2CCN(C(CNC(=O)c3c(F)cccc3F)c3ccc4c(c3)OCO4)CC2)cc1 (centres undefined)	x	13.5	-1.6	0.2	-23.1
Cc1ccc(-n2ncc3c(=O)[nH]c(SCC(=O)N4CCOCC4)nc32)cc1	-16.0	-8.9	-4.3	1.0	-3.9
SMILES	D3 antag	D1 antag	D1 PAM	D1 ag	DRD3 agonist
COC(=O)CSc1ncnc2c1cnn2Cc1ccccc1	-7.0	35.6	-3.0	42.1*	0.3
O=C(CCCc1nc2ccccc2s1)N1CCN(c2ccccc2)CC1	-1.1	-42.7*	-13.9	0.2	2.5
COc1ccc(NC(=O)CCC(=O)c2cccs2)cc1Cl	0.0	-3.2	-0.1	2.2	-6.2
CN(C)c1cccc(C(=O)Nc2nc3ccccc3[nH]2)c1	u	-3.6	-11.1	3.5	-15.1
Oc1[nH]c2ccc(Br)cc2c1N=Nc1ccc(F)cc1	-4.8	11.9	-14.0	56.4*	13.0
Cc1ccc(Cn2c(CNC(=O)CCc3ccccc3)nc3cccnc32)cc1	x	28.0	-3.5	0.7	-1.9
CCOc1ccc(C2CC(c3c(O)c4ccccc4oc3=O)=NN2c2ccccc2)cc1OC (centres undefined)	-3.6	1.1	-0.1	35.7*	-4.1
Cc1ccccc1CNC(=O)c1ccc(CS(=O)Cc2ccc(Cl)cc2)o1 (centres undefined)	x	6.4	-3.5	0.6	-8.4
Cc1ccc(C)c(NC(=O)CN2C(=O)CCc3cc(S(=O)(=O)N4CCCCC4)ccc32)c1	x	8.6	-0.2	-2.4	-4.1
COC(=O)c1ccc(/C=C/c2nc3ccccc3c(=O)[nH]2)cc1	-13.6	-12.1	4.4	0.2	1.3
OC(COc1ccc(CNCc2cccnc2)cc1)CN1CCc2ccccc2C1 (centres undefined)	-103.3*	-23.5	-5.6	4.7	3.6
COc1ccc(N2CCN(C(=O)c3ccc4c(c3)N(Cc3ccc(F)cc3)C(=O)c3ccccc3S4=O)CC2)cc1 (centres undefined)	x	10.6	-0.2	3.5	2.7
O=c1cc(CN2CCN(S(=O)(=O)c3ccc(Cl)cc3)CC2)nc2sc(-c3ccccc3F)nn12	x	-36.6*	-2.8	-1.1	3.7
Cc1ccccc1OCCNCC(C)O (centres undefined)	-56.6*	-13.7	-6.5	0.2	-12.0
COc1ccc(C2=C(C)C(N3CCC(C(=O)NCc4ccco4)CC3)=NS2(=O)=O)cc1	x	19.7	-1.2	0.8	4.5
Cc1oc(-c2ccc(F)cc2F)nc1CN1CCN(C(=O)c2ccco2)CC1	-23.2	x	x	x	-1.2
O=[N+]([O-])c1cccc(-c2nc(-c3cccs3)c(-c3cccs3)[nH]2)c1	0.0	-35.6*	-8.5	1.7	-12.0
CCOC(=O)C1(CCOC)CCN(Cc2nc(-c3cccs3)oc2C)CC1	u	-20.4	-4.8	1.4	-12.0
COc1ccccc1NC(=O)CSC1=Nc2ccccc2C2=NC(CCC(=O)NCc3ccco3)C(=O)N12 (centres undefined)	x	12.9	-2.1	0.1	11.1
Cc1cc(C)nc(NS(=O)(=O)c2ccc(NC(=O)COc3ccc(Cl)cc3C)cc2)n1	x	-48.6*	-1.6	-0.7	3.0
O=C(c1cccs1)N1CCN(c2nc3ccccc3s2)CC1	17.1	-37.1*	-2.9	6.2	3.1
COc1ccc(C(C)(C)C)cc1NC(=O)COC(=O)c1cnc(C)cn1	-64.7*	42.0	-6.0	2.8	-12.8
CCN(Cc1ccccc1)S(=O)(=O)c1ccc(C(=O)Nc2nnc(C)o2)cc1	3.8	-8.0	2.7	1.3	1.3
COc1ccc(CCN(C)CCCN2CC(c3ccccc3)CC2=O)cc1OC (centres undefined)	u	-39.3*	-6.9	1.6	-16.5
CCOC(=O)c1sc(NC(=O)CCN2C(=O)c3cccc([N+](=O)[O-])c3C2=O)c(C(=O)OCC)c1C	-14.0	-32.7*	1.8	1.5	16.3
COc1ccc(C2CC(=O)Nc3c2c(=O)n(C)c2nc4ccccc4n32)cc1 (centres undefined)	x	9.6	1.2	0.0	3.7
COc1ccc(F)cc1C(=O)C1CCCN(Cc2ccc3c(c2)OCCO3)C1 (centres undefined)	-105.3*	-1.6	3.9	0.0	-3.5
